Laboratory results from PubChem BioAssay.
The source made the active and inactive calls.

What was measured:
[1] = binders of probe aFSTL3 on microarray, primary screen, stem cell growth factor project, biochemical, small-molecule microarray, fluorescence 635/667 (AID 1064); settings: higher = more signal;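 further: measures binding of the biotinylated anti-FSTL3 antibody to printed compounds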
[2] = binders from COS7 lysate, DM2A8 probe, primary screen, torsin A project, cell lysate, small-molecule microarray, fluorescence 635/667 (AID 1065); settings: higher = more signal, COS7 lysate expressing mutant human TOR1A
[3] = binders of probe aFGF2 on microarray, primary screen, stem cell growth factor project, biochemical, small-molecule microarray, fluorescence 635/667 (AID 1067); settings: higher = more signal;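 further: measures binding of biotinylated aFGF2 protein to printed compounds on slides; z-score merges feature fluorescence and signal-to-noise across triplicate slides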
[4] = binders of probe aFGF10 on microarray, primary screen, stem cell growth factor project, biochemical, small-molecule microarray, fluorescence 635/667 (AID 1071); settings: higher = more signal;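 further: score merges 667 nm spot intensity and signal to noise from triplicate slides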
[5] = target: Neurogenic locus notch homolog protein 2 (Homo sapiens) (UniProt Q04721); assay: Notch2 binders on small-molecule microarrays, primary screen, biochemical, small-molecule microarray, 635 nm fluorescence, stem cell growth factors (AID 1073); settings: Notch2 binding, higher = more signal
Neurogenic locus notch homolog protein 2 (Homo sapiens), sequence (Q04721 whole entry, looked up, canonical isoform): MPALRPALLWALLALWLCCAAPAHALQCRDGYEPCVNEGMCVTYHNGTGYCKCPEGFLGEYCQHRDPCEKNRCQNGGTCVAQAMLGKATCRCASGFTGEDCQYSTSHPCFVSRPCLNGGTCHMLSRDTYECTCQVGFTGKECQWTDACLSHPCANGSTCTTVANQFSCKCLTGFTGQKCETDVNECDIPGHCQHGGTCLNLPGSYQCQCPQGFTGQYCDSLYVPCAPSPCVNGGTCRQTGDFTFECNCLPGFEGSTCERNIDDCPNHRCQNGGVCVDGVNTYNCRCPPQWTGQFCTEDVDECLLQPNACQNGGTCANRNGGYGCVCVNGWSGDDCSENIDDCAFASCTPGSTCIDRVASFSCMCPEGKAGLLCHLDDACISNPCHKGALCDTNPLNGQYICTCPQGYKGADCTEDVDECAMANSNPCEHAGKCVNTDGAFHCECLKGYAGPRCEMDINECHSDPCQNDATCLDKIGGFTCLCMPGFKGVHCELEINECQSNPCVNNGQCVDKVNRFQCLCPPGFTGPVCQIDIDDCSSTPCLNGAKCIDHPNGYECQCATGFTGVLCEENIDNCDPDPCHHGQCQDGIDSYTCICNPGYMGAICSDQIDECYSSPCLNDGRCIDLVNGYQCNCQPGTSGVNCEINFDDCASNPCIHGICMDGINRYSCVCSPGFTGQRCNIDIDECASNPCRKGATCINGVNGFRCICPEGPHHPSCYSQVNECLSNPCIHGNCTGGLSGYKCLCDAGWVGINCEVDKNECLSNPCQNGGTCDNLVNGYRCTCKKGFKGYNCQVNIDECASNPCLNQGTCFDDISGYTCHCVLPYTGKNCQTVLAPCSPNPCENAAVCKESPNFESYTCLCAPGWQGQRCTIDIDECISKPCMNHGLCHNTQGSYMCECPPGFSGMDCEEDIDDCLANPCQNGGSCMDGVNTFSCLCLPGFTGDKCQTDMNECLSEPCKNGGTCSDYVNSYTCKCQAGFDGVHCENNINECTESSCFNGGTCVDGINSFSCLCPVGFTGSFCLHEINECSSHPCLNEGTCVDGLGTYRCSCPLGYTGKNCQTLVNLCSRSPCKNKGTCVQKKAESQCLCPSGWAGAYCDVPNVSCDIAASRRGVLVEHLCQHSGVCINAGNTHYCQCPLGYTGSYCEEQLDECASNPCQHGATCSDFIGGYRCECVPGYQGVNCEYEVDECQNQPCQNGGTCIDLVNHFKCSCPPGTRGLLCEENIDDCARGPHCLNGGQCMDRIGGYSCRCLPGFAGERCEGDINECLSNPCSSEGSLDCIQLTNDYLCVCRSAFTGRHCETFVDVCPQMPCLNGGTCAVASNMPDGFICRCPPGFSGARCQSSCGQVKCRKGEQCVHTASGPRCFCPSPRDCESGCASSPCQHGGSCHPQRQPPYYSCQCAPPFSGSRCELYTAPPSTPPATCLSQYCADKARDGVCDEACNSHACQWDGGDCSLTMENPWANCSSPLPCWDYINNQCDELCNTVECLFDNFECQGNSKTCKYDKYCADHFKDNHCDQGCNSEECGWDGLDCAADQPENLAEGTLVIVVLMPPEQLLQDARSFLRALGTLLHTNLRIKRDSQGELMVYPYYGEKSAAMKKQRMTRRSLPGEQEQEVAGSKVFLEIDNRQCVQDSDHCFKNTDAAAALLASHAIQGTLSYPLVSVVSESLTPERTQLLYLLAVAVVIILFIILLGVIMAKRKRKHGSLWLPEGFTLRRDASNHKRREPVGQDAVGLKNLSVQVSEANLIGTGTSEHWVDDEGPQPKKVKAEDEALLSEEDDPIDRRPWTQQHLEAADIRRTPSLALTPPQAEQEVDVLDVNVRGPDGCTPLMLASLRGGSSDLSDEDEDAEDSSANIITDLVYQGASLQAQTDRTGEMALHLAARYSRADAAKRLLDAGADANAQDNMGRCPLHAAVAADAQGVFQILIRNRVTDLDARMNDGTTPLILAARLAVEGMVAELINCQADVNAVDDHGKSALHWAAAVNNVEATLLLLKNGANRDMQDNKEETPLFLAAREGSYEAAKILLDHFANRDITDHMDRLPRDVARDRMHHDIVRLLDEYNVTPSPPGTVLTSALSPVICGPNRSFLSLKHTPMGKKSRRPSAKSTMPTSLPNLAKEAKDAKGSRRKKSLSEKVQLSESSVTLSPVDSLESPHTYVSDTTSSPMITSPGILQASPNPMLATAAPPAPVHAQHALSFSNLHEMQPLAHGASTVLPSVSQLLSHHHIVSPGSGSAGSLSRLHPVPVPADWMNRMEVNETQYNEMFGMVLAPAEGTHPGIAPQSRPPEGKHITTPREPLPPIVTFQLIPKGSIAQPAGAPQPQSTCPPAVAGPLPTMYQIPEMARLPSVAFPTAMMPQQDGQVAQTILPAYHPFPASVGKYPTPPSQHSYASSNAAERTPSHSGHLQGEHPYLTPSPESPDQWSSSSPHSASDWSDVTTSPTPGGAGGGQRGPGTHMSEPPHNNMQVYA

[6] = target: Pro-neuregulin-1, membrane-bound isoform (Homo sapiens) (UniProt Q02297); assay: NRG1 binders on small-molecule microarrays, primary screen, psychiatric disease protein project, biochemical, small-molecule microarray, fluorescence 635/667 (AID 1075); settings: NRG1 binding, 635 nm fluorescence, higher = more signal;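 further: score combines 667 nm spot fluorescence with signal to noise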
Pro-neuregulin-1, membrane-bound isoform (Homo sapiens), sequence (Q02297 whole entry, looked up, the tested form may be a part, canonical isoform): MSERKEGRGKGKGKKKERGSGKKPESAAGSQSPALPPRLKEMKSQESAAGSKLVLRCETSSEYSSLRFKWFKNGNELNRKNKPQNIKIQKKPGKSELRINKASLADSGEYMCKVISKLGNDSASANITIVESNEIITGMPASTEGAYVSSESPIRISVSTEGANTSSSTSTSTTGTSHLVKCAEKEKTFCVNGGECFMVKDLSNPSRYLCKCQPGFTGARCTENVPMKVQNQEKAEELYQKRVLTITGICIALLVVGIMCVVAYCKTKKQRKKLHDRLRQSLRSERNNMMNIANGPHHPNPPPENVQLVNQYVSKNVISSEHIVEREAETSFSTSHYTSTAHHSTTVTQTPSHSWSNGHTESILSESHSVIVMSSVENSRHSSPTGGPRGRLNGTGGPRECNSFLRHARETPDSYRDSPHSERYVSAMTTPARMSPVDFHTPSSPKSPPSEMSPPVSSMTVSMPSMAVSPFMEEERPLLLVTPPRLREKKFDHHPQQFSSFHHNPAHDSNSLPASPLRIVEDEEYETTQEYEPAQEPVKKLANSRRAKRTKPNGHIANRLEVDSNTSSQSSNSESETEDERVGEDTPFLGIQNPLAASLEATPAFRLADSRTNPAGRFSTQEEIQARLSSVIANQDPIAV

[7] = test system: Neuregulin-1 EGF-like domain; assay: binders of neuregulin-1 EGF-like domain, primary screen, biochemical, small-molecule microarray, 635 nm fluorescence (AID 1081); settings: small-molecule microarray binding, higher = more signal;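 further: binding of the protein to compounds printed on small-molecule microarray slides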
[8] = FRG1 promoter luciferase signal modulators, primary screen, FRG1 inhibition for FSHD, cell-based, C2C12 myotubes, firefly/Renilla luciferase, luminescence (AID 1084); settings: higher = more signal, called active from +8 up or from −8 down
[9] = binders of probe aFST on microarray, primary screen, stem cell growth factor project, biochemical, small-molecule microarray, fluorescence 635/667 (AID 1086); settings: higher = more signal;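 further: score merges 667 nm fluorescence with signal-to-noise of each printed compound spot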
[10] = binders of probe aHhip on microarray, primary screen, stem cell growth factor project, biochemical, small-molecule microarray, fluorescence 635/667 (AID 1087); settings: higher = more signal;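 further: score merges spot fluorescence at 667nm with spot signal to noise ratio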

SMILES	composite z-score [1]	composite z-score [2]	composite z-score [3]	composite z-score [4]	composite z-score [5]	composite z-score [6]	composite z-score [7]	z-score [8]	composite z-score [9]	composite z-score [10]
NC(=O)N1C(=O)C2C(C1=O)C1C=C(CCCO)C2C(C2CC2)N1Cc1cccc(OC(F)(F)F)c1 (stereo not given)	-0.284	0.497	-0.139	-0.238	-0.22	1.95	1.3	0.0154 (inactive)	-0.108	-0.122
CCCCCN1CC=CC23O[C@@H]4/C=C\CCC(C)OC(=O)C4[C@H]2C(=O)N(CCCCCCO)[C@@H]3C1=O (stereo not given in full)	-0.146	-0.355	-0.129	-0.248	-0.641	1.89	1.4	-0.0224 (inactive)	-0.183	-0.0994
CC1CC/C=C\[C@H]2OC34C=CCN(CCN5CCOCC5)C(=O)[C@H]3N(C(C)CO)C(=O)[C@@H]4C2C(=O)O1 (stereo not given in full)	-0.246	-1.61	-0.125	-0.467	-0.939	-1.14	0.737	-0.203 (inactive)	-0.311	-0.0672
CC(=O)NCCCC[C@@H]1NC(=O)[C@H]2C[C@@H](C(=O)NCCCCCNC(=O)CS)[C@@H](c3cccc(OCCO)c3)N2C1=O	-0.0107	0.487	-0.133	-0.379	-0.544	-0.352	1.03	0.824 (inactive)	-0.203	-0.0074
Cc1nc2cc(Br)ccc2c(=O)n1Cc1cccc(O)c1	-0.473	0.116	0.0275	0.659	0.418	-0.134	1.06	0.156 (inactive)	0.314	0.409
CC(C)c1ccc(NN2C(C(O)Cc3ccccc3)C=CC3C(=O)N(c4ccccc4)C(=O)C32)cc1 (stereo not given)	0.0399	-0.0235	0.0116	0.408	1.5	1.76	0.593	0.0899 (inactive)	1.36	-0.0645
CC(C)N1CC=CC23O[C@@H]4/C=C\CCCOC(=O)C4[C@H]2C(=O)N(CCCCCCO)[C@@H]3C1=O (stereo not given in full)	0.59	0.525	-0.0924	0.716	-0.602	2.01	1.03	0.163 (inactive)	-0.302	0.139
COc1ccc(C#Cc2ccc3c(c2)[C@]2(C(=O)N3)[C@H](c3ccc(OCCO)cc3)N3[C@H](c4ccccc4)[C@H](c4ccccc4)OC(=O)[C@H]3[C@@H]2C(=O)N2CCc3cc(OC)c(OC)cc3C2)cc1	-0.253	0.447	-0.0746	0.862	1.2	1.78	1.16	1.14 (inactive)	0.0959	-0.623
CC(CO)N1C(=O)[C@@H]2[C@H]3C(=O)OCC=C[C@H]3OC23C=CCN(c2ccc(Cl)cc2)C(=O)[C@@H]13 (stereo not given in full)	1.22	-1.45	-0.19	-1.14	-1.68	-0.87	0.688	0.529 (inactive)	-0.672	-0.169
COCCOC(=O)N1C(=O)[C@@]2(c3cc(C#CCC(C(=O)OC)C(=O)OC)ccc31)[C@H](C(=O)NC[C@H](O)c1ccccc1)[C@H]1C(=O)O[C@H](c3ccccc3)[C@H](c3ccccc3)N1[C@@H]2c1ccc(OCCO)cc1	-0.341	0.0051	-0.113	0.245	0.917	0.161	1.23	0.856 (inactive)	0.5	-0.0994
COc1cc(NN2C(C(O)c3ccccc3)C=CC3C(=O)N(C)C(=O)C32)cc(OC)c1OC (stereo not given)	0.0217	0.48	0.0074	0.371	1.34	1.88	1.36	0.359 (inactive)	0.4	-0.0672
COc1cc2c(cc1OC)CN(C(=O)[C@@H]1[C@H]3C(=O)O[C@H](c4ccccc4)[C@H](c4ccccc4)N3[C@H](c3ccc(O)cc3)[C@@]13C(=O)Nc1ccc(C#CCCO)cc13)CC2	-0.281	0.0865	-0.0962	0.658	0.711	1.39	1.17	-0.101 (inactive)	0.628	-0.201
CCc1cccc(NC(=O)O[C@H]2[C@H](OC(=O)Nc3ccccc3)[C@H](OC(=O)Nc3ccccc3)[C@@H](OC)O[C@@H]2CO)c1	-0.0949	0.0776	0.0457	1.2	1.19	1.7	1.25	2.16 (inactive)	0.766	-0.201
CCCC=C(CCC)[C@@H](NS(=O)(=O)c1cccc2cccnc12)c1ccc(-c2ccccc2)cc1	-0.245	0.185	0.103	0.91	1.66	1.08	0.898	2 (inactive)	1.41	-0.0417
C=CCC(OC(C)=O)[C@@H]1[C@@H](N(Cc2cccc3ccccc23)C(=O)c2cccc3ccccc23)c2cc(OCCCO)ccc2N1C(=O)c1ccc2ccccc2c1 (stereo not given in full)	-0.232	-0.124	0.365	0.0197	-0.833	-0.247	-0.313	-2.36 (inactive)	0.268	-0.132
CN(C)C(=O)[C@]1(CCS(=O)(=O)c2ccccc2)N=C(c2ccc(OCCCO)cc2)O[C@@H]1c1ccccc1	0.227	0.398	0.0759	0.88	1.58	1.76	1.35	-1.74 (inactive)	0.968	-0.236

SMILES	composite z-score [1]	composite z-score [2]	composite z-score [3]	composite z-score [4]	composite z-score [5]	composite z-score [6]	composite z-score [7]	z-score [8]	composite z-score [9]	composite z-score [10]
COc1cccc(/C=C(\C#N)C(=O)Nc2c(C)n(C)n(-c3ccccc3)c2=O)c1	-0.408	0.251	-0.107	0.324	0.694	1.06	1.1	-0.496 (inactive)	0.336	-0.216
COC(=O)C(CC#Cc1ccc2c(c1)[C@]1(C(=O)N2)[C@H](c2ccc(OCCO)cc2)N2[C@H](c3ccccc3)[C@H](c3ccccc3)OC(=O)[C@H]2[C@@H]1C(=O)N1CCN(c2ncccn2)CC1)C(=O)OC	-0.505	1.01	0.0275	1.12	1.51	0.746	1.27	1.45 (inactive)	0.643	0.386
C=CCNC(=O)[C@H]1[C@@H]2C(=O)O[C@@H](c3ccccc3)[C@@H](c3ccccc3)N2[C@@H](c2ccc(OCCO)cc2)[C@]12C(=O)N(C(=O)OCCOC)c1ccc(C#Cc3ccc(OC)cc3)cc12	0.0886	0.91	-0.0252	0.713	0.897	0.671	1.12	0.0138 (inactive)	0.111	-0.335
CCCCCCCCCCC(O)C1C=CC2C(=O)N(C)C(=O)C2N1Nc1cc(OC)c(OC)c(OC)c1 (stereo not given)	0.736	-0.157	-0.194	-0.873	-0.717	0.55	-0.199	0.507 (inactive)	0.0296	-0.21
O=C1C2C=CC(C(O)c3ccco3)N(Nc3ccccc3)C2C(=O)N1c1ccccc1 (stereo not given)	0.76	-0.79	-0.0767	-0.216	-0.331	0.944	1.08	0.64 (inactive)	0.225	-0.134
COc1ccc([Si](C)(C)[C@@H]2[C@@H](CC(=O)N3Cc4ccccc4C[C@H]3CO)O[C@]3(C(=O)N(Cc4ccc(N5CCC5=O)cc4)c4ccccc43)[C@H]2C)cc1	-0.406	0.351	-0.12	0.163	0.291	0.636	0.866	-1.63 (inactive)	0.246	-0.23
COc1cc(C(O)C2C=CC3C(=O)N(Cc4ccccc4)C(=O)C3N2n2cnnc2)cc(OC)c1OC (stereo not given)	-0.246	0.606	0.133	0.537	1.49	0.332	1.14	-1.7 (inactive)	0.39	-0.0867
COC(=O)C(CC#Cc1ccc2c(c1)[C@]1(C(=O)N2)[C@H](C(=O)Nc2nc3ccccc3s2)[C@H]2C(=O)O[C@H](c3ccccc3)[C@H](c3ccccc3)N2[C@@H]1c1ccc(OCCO)cc1)C(=O)OC	0.156	0.444	-0.0036	1.05	1.4	1.87	1.24	1.9 (inactive)	0.846	-0.137
C=CCNC(=O)[C@H]1[C@@H]2C(=O)O[C@@H](c3ccccc3)[C@@H](c3ccccc3)N2[C@@H](c2ccc(O)cc2)[C@]12C(=O)N(C(=O)OCCOC)c1ccc(C#CCC(C(=O)OC)C(=O)OC)cc12	-0.114	0.85	-0.0422	0.453	0.719	0.225	1.21	0.172 (inactive)	0.376	-0.162
CN1C(=O)C2C=CC(C(O)c3cc(C(F)(F)F)cc(C(F)(F)F)c3)N(NC(=O)OC(C)(C)C)C2C1=O (stereo not given)	0.153	0.324	-0.0169	0.577	1.67	2.01	1.03	1.07 (inactive)	1.52	-0.0296
CCOC(=O)C[C@H]1[C@H](OC(=O)c2ccccc2-c2ccccc2)[C@@H](NC(=O)c2ccc3ccccc3n2)c2cc(OCCCO)ccc2N1C(=O)c1ccccc1	-0.384	0.491	-0.0752	0.331	0.417	0.288	0.666	-0.764 (inactive)	0.377	0.0401
CC(C)C[C@@H]1NC(=O)[C@H]2C[C@@H](C(=O)NCCCCCN)[C@@H](c3cccc(OCCO)c3)N2C1=O	0.721	-0.1	-0.107	0.0414	-0.182	0.896	1.24	-0.599 (inactive)	-0.565	-0.0645
O=C1c2ccccc2[C@](Cc2ccccc2I)(C(=O)NC2CC2)[C@H](c2ccc(CO)cc2)N1Cc1ccccc1C(F)(F)F	-0.0446	0.338	-0.0878	0.433	-0.229	1.74	1.26	-2.07 (inactive)	0.11	-0.0726
CC(C)[C@H]1NC(=O)[C@@]23C(=O)N[C@@H](Cc4ccccc4)C2[C@H](C)[C@@]2(C)O[C@H]2C3/C=C/C/C=C\CNC(=O)[C@H](Cc2ccccc2)NC1=O (stereo not given in full)	-0.264	0.425	-0.0462	1.01	0.878	0.781	0.957	0.304 (inactive)	0.353	0.235
COCCOC(=O)N1C(=O)[C@@]2(c3ccccc31)[C@H](c1ccccc1OCCO)N1[C@H](c3ccccc3)[C@H](c3ccccc3)OC(=O)[C@H]1[C@@H]2C(=O)N1CCCCCCC1	4.11	2.32	0.959	1.32	1.78	2.25	1.39	-3.81 (inactive)	3.36	2.53
COc1ccc([Si](C)(C)[C@H]2[C@H](CC(=O)N3Cc4ccccc4C[C@H]3CO)O[C@@]3(C(=O)N(Cc4ccc(N5C(=O)c6cccc7cccc5c67)cc4)c4ccccc43)[C@@H]2C)cc1	-0.0494	0.245	-0.0953	0.329	0.393	1.73	1.17	-4.44 (inactive)	1.07	0.61
